MCL1-BIM inh: inhibitors of human MCL1 binding to BIM-BH3 peptide | Q07820 | GST-MCL1 / FITC-Bim-BH3 fluorescence polarization | inhibition, % at 10.9 µM | 320,000 compounds, 0.68% hits | AID 2057;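 active = inhibition above the mean inhibition of all tested compounds plus 3 SD, set per campaign, cut at about 40% in these data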;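 also: higher means more loss of mP so more displacement of Bim peptide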
BCLXL inh: Bcl-xL (human) inhibition. Q07817. GST-Bcl-xL / FITC-Bim BH3 peptide fluorescence polarization. inhibition, % at 10.9 µM. 320,000 compounds, 0.7% hits. AID 2129;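 active = inhibition above the mean of all tested compounds plus 3 SD, cutoff set per campaign, cut at about 30% in these data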;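 also: inhibitors lower millipolarization by displacing the labeled peptide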
E coli Lon inh: E. coli protease La inhibition | P0A9M0 | purified E. coli Lon protease, fluorescence polarization | inhibition, % at 7.94 µM | 360,000 compounds, 0.42% hits | AID 602123; in the data active = inhibition above about 13%, passing the limit was not always enough
GLD-1 TGE inh: GLD-1-TGE RNA interaction inhibition (C. elegans); inhibition, % at 5.96 µM; Q17339; 320,000 compounds, 0.44% hits; purified GLD-1 + fluorescein TGE RNA, fluorescence polarization;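 active = percent inhibition above a per-plate cutoff, the plate mean of test compounds plus 3 SD, cut at about 30% in these data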
EBV gp42 inh: blocks Epstein-Barr virus glycoprotein 42 binding. Q1HVG2. AID 1085. 220,000 compounds, 0.42% hits. Fluorescence polarization binding assay, mP read-out. inhibition, % (tested at 21.74 µM); in the data active = inhibition above about 50%
MEX-5 binding: C. elegans MEX-5 TCR-2 RNA binding activity | MEX-5/FITC-TCR2 RNA binding, fluorescence polarization; active compounds read low | 300,000 compounds, 0.38% hits | activity score (negative = inhibition of binding), % at 10 µM | Q9XUB2;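 active = inhibition past about -25% in most replicates, and total fluorescence under double the plate's negative control median, limit read from the data; inconclusive = replicates evenly split on the limit, or fluorescence at least double controls; inactive = too little inhibition in most replicates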
BCLXL inh confirm: counter-screen for MCL1 inhibitors: confirmation of human Bcl-xL inhibitors; GST-Bcl-xL / FITC-Bim BH3 peptide FP binding; inhibition, % at 10.9 µM; 1,700 compounds, 54% hits; shares compounds with MCL1-BIM inh;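 active = inhibition above a cutoff equal to the mean inhibition of all tested compounds plus 3 SD, cut at about 30% in these data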
MCL1 BIM confirm: confirmation of human MCL1 and BIM-BH3 interaction inhibitors; shares compounds with MCL1-BIM inh; GST-MCL1 / FITC-Bim-BH3 fluorescence polarization; inhibition, % at 10.9 µM; 1,700 compounds, 61% hits; AID 2168;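 active = inhibition above the average of all tested compounds plus 3 SD, cut at about 40% in these data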
Of the large screens only hits and unclear results are named; the others gave an inactive call (follow-up assays come after a bar, where shown). Only some compounds are listed: those with a hit (about 1.4% of all), similar ones and a draw of the others.

O=C1[C@H]2[C@@H](c3ccc(F)cc3)N3C(=O)N(c4ccc(Br)cc4)C(=O)[C@@]3(Cc3ccccc3)[C@H]2C(=O)N1C1CCCCC1	none (no result: EBV gp42 inh)
Cc1ccc(-c2csc(-c3c[nH]c4ccccc34)n2)c(C)c1	MCL1-BIM inh 89.2 | BCLXL inh confirm inactive | MCL1 BIM confirm inactive
O=C(COC(=O)c1ccc(O)cc1O)NC12CC3CC(CC(C3)C1)C2	MCL1-BIM inh 158, BCLXL inh 139, GLD-1 TGE inh 100 (no result: EBV gp42 inh, MEX-5 binding) | BCLXL inh confirm inactive | MCL1 BIM confirm inactive
O=c1c2c3c(sc2[nH]c(=S)n1Cc1ccco1)CCC3	MCL1-BIM inh 48 | BCLXL inh confirm inactive | MCL1 BIM confirm 41
CC1(NC(=O)CCc2nc3sc4c(c3c(=O)[nH]2)CCCC4)CCS(=O)(=O)C1 (stereo not given)	MCL1-BIM inh 41.6 (no result: EBV gp42 inh) | BCLXL inh confirm inactive | MCL1 BIM confirm 44.3
C/C=C/C=C/[C@H]1Cc2cc(O)cc(O)c2O1	MCL1-BIM inh 67, BCLXL inh 60, GLD-1 TGE inh 88, EBV gp42 inh 54 (no result: E coli Lon inh) | BCLXL inh confirm 57 | MCL1 BIM confirm 83
CN1CCN(C(c2ccc(Br)cc2)c2cc(Cl)c3cccnc3c2O)CC1 (stereo not given)	MCL1-BIM inh 40 (no result: EBV gp42 inh) | BCLXL inh confirm 47 | MCL1 BIM confirm 106
CSc1ncccc1C(=O)OCC(=O)N(CC(C)C)C1CCS(=O)(=O)C1 (stereo not given)	none
Cc1ccc(S(=O)(=O)NC(=O)NCCCN2CCOCC2)cc1	none (no result: EBV gp42 inh)
CC(=O)C(Sc1nc(NC(C)(C)C)nc(N(C)C)n1)C(C)=O	MCL1-BIM inh 193 | BCLXL inh confirm inactive | MCL1 BIM confirm inactive
COc1cc(Cl)c(C)cc1NC(=O)CSc1sc2c(O)cc(=O)[nH]c2c1C#N	MCL1-BIM inh 43 (no result: EBV gp42 inh) | BCLXL inh confirm inactive | MCL1 BIM confirm inactive
COc1ccc(CN(CC(=O)NCCc2ccccc2)C(=O)CCC(=O)Nc2ccccn2)cc1	none (no result: EBV gp42 inh)
Cc1cc(C)c2cc3c(ccn3C3OC[C@H](O)[C@H](O)[C@H]3O)cc2n1 (stereo not given in full)	MCL1-BIM inh 100.4, BCLXL inh 88.3, EBV gp42 inh 94.1 | BCLXL inh confirm 71.5 | MCL1 BIM confirm 86.2
COc1ccccc1NC(=O)CC(NC1CCCCC1)C(=O)O (stereo not given)	MCL1-BIM inh 62 | BCLXL inh confirm inactive | MCL1 BIM confirm inactive
CC(=O)Nc1ccc(N=Cc2nc(-c3ccc(C)cc3)oc2O)cc1	MCL1-BIM inh 90.3, BCLXL inh 88.5, GLD-1 TGE inh 31.3, MEX-5 binding -31.1 | BCLXL inh confirm 59.9 | MCL1 BIM confirm 60.7
Nc1c(NCc2ccccc2F)c(=O)[nH]c(=O)n1Cc1ccccc1	MCL1-BIM inh 97, BCLXL inh 86, GLD-1 TGE inh 93 | BCLXL inh confirm inactive | MCL1 BIM confirm inactive
Cc1cccc(C(=O)OCC(=O)c2csc(N3CCCCC3)n2)c1[N+](=O)[O-]	none (no result: MCL1-BIM inh, BCLXL inh, EBV gp42 inh, MEX-5 binding)
Cn1c(CNC(=O)c2ccccc2F)nnc1SCC(=O)c1ccccc1	none (no result: EBV gp42 inh)
O=[N+]([O-])c1ccc2[nH]c(O)c(N=NC(=S)Nc3cccnc3)c2c1	MCL1-BIM inh 42, EBV gp42 inh 59 | BCLXL inh confirm 32 | MCL1 BIM confirm inactive
Cc1cccc(NC(=O)CNC(=O)c2cccc(-n3cccc3)c2)c1C	MCL1-BIM inh 49 (no result: EBV gp42 inh) | BCLXL inh confirm inactive | MCL1 BIM confirm 57
N#CC1(C#N)C(C(N)=O)C1c1ccccc1 (stereo not given)	none
CN(C)Cc1c(O)ccc2c1O/C(=C\C=C\c1ccccc1)C2=O	MCL1-BIM inh 76, BCLXL inh 78, MEX-5 binding inconclusive | BCLXL inh confirm 85 | MCL1 BIM confirm 91
CCc1ccc(-c2cc3c(=O)n(CC(=O)N4CCCCCC4)nc(C)n3n2)cc1	none (no result: EBV gp42 inh)
O=C1/C(=C/c2ccccc2)CCCc2ccccc21	none
COc1cc(Cl)cc(/C=N\NC(=O)c2ccc3c(c2)OCO3)c1O	none (no result: MCL1-BIM inh, BCLXL inh, GLD-1 TGE inh, EBV gp42 inh, MEX-5 binding)
